ELG1 genotoxic – inducers of genotoxicity in HEK293T ELG1-luciferase cells; HEK293T ELG1-luciferase reporter, luminescence, 16 h; Potency, µM (highest dose often 46 µM), without a hit: at the highest dose activity change, positive = activation, usual class: activators; 330,000 tested, 1.3% active; AID 504466; also: % of control where 0% means no effect; nearly all actives have a fitted effect of over 60% in size
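HEK293T cells expressing luciferase-tagged ELG1 were exposed to compound or DMSO vehicle for 16 hr at 37 °C and 5% CO2. Luciferase activity was then measured with ONE-Glo after 30 min at room temperature.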
KinaseGlo FLuc – blocks Kinase-Glo luciferase, a counter-screen artifact; Q27757; Kinase-Glo luciferase, ATP luminescence, 8 min; Potency, µM (series often up to 38.3 µM), for the others: top-dose activity change, negative = inhibition, actives largely listed as inhibitors; 200,000 tested, 0.28% active; AID 1379; also: % is scaled to controls: 0 for no effect and ±100 for the full control effect; nearly all actives have a fitted effect of over 60% in size
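Compound is pinned into ATP-containing buffer (10 uM ATP, imidazole pH 7.2, 7 mM MgCl2). Kinase-Glo luciferase reagent is then added. Light output is recorded following an 8-min room-temperature incubation.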
Rab9 promoter act – Rab9 promoter activation; Huh7 Rab9 promoter-luciferase reporter, luminescence, 24 h; 320,000 tested, 2.8% active; Potency, µM (series often up to 9.22 µM), without a hit: top-dose activation, negative = inhibition, hits mostly activators; also: % of control where 0% means no effect; nearly all actives have a fitted effect of over 60% in size
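Luciferase signal after 10 min detection reagent at ambient indicates Rab9 promoter upregulation; stably transfected Huh7 cells were treated 24 h with compound in DMSO at 37 °C, 5% CO2.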
FLuc counter – inhibits or activates purified firefly luciferase, miR-21 counter-screen; 360,000 tested, 6.9% active; purified FLuc, Km substrates, luminescence inhibition; P08659; Potency, µM (top dose mostly 57.5 µM), inactives show at the highest dose activity change, negative = inhibition, hits mostly inhibitors;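 also: plate controls were vehicle for no effect and reference inhibitor for full effect; nearly all actives have a fitted effect of over 55% in size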
Target sequence (P08659 whole entry, looked up): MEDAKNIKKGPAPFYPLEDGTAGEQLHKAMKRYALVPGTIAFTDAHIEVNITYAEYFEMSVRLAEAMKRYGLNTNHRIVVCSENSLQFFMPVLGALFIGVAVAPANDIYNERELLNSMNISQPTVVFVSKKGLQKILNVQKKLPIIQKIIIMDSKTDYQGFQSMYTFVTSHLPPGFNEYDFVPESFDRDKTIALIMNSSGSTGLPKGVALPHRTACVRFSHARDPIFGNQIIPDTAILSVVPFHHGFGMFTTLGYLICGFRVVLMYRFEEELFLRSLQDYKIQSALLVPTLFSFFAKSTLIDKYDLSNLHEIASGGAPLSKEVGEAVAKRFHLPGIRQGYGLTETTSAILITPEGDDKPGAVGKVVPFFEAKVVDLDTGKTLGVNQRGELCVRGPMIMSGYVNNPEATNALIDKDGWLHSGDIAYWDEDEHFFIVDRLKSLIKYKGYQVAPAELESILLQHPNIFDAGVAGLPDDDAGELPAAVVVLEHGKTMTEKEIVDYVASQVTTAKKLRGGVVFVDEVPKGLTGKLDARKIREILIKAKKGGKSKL
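Biochemical qHTS of compounds, final roughly 60 µM downward over six points, against 10 nM purified firefly luciferase using Km concentrations of substrates (10 uM D-luciferin, 10 uM ATP) in Tris acetate pH 7.5 buffer; luminescence output.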
SMN2 splice up – SMN2 splice variant enhancement; HEK293 SMN2-luciferase splicing reporter, luminescence, 30-36 h; 210,000 tested, 2.8% active; Potency, µM (top dose mostly 46.1 µM), for the others: at the highest dose activity change, positive = activation, hits mostly activators; also: % of control where 0% means no effect; nearly all actives have a fitted effect of over 55% in size
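qHTS luciferase splicing reporter: luminescence rises when SMN2 exon 7 is included in transfected HEK293 cells. Compound exposure lasted 30-36 h at 37C, with 4.5 mM final sodium butyrate as control, followed by a ONE-Glo read.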
NPC1 promoter act – activators of NPC1 promoter. Huh7 NPC1 promoter luciferase reporter, 24 h. Potency, µM (titrated, usually from 9.22 µM), for the others: top-dose activation, most hits filed as activators. 320,000 tested, 2.4% active. AID 485313; also: % of control where 0% means no effect; nearly all actives have a fitted effect of over 60% in size
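Cells: Huh7 expressing luciferase under the NPC1 promoter, 1500/well. Seeded 2 h, compound added, incubated 24 h at 37 °C. Luciferase reagent, 10 min ambient, then luminescence.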
* marks the source's active call; other numbers are inactive results; [ ] = remark or other dose. Rows were chosen to be rich in hits. Some 7.5% of all compounds tested hit in one or more screens of this group. Calls follow the shape of the dose curve; as a rule, active = well fitted curve in the direction sought with a large enough effect; inconclusive = small, poorly fitted or top-dose-only effect, or another doubt; inactive = no such curve, though single readings can be large; an effect the other way counts as inactive or inconclusive. Potency is read from the fitted curve at half-maximal effect.

For COc1ccc(-c2noc(CSc3nnc(C)n3-c3cccc(C)c3)n2)cc1 the results were FLuc counter 4.1% and SMN2 splice up -9.2%.
Screening O=c1/c(=C/c2ccc([N+](=O)[O-])cc2)sc2n1CCCN=2 returned ELG1 genotoxic inconclusive, KinaseGlo FLuc -0.7%, Rab9 promoter act 3.55µM*, FLuc counter inconclusive, SMN2 splice up 11.8% and NPC1 promoter act 2.82µM*.
CCOc1ccc(CNC(=O)c2ccc3nc(Cc4ccc(OC)cc4)oc3c2)cc1OC was read as FLuc counter -13.8%.
CCOc1ccc(OCc2ccc(C(=O)Nc3ccc(Cl)cn3)o2)cc1 was read as ELG1 genotoxic 0.8%, KinaseGlo FLuc 4.5%, Rab9 promoter act 27.6%, FLuc counter inconclusive, SMN2 splice up 17.8µM* and NPC1 promoter act inconclusive.
Screening Cc1ccc(-n2ncc3c(N4CCCCCC4)ncnc32)cc1 returned FLuc counter 0.12µM*.
`Cc1cc(C)c(NC(=O)Cn2c(=O)n(Cc3ccc(C(=O)NCc4ccco4)cc3)c(=O)c3sccc32)c(C)c1` gave FLuc counter -1.6% and SMN2 splice up 27.8%.
Screening Fc1ccc(/C=N/Nc2ncnc3nc[nH]c23)cc1F returned ELG1 genotoxic 20.6µM*, KinaseGlo FLuc -26.8%, Rab9 promoter act 27.9%, FLuc counter inconclusive, SMN2 splice up inconclusive and NPC1 promoter act 29.5%.
`O=C(O)c1cccc(Cn2c(Cl)c(/C=N/NC(=O)c3ccccc3Cl)sc2=O)c1` gave ELG1 genotoxic -0.3%, KinaseGlo FLuc 1.4%, Rab9 promoter act -5.0%, FLuc counter -15.6%, SMN2 splice up -3.9% and NPC1 promoter act 0.8%.
For O=C(c1cc(-c2ccccc2)nc2ccccc12)N1CCCc2ccccc21 the results were ELG1 genotoxic -2.7%, KinaseGlo FLuc -1.3%, Rab9 promoter act 11.4%, FLuc counter 16.9µM*, SMN2 splice up -11.9%[1.84 µM] and NPC1 promoter act -0.9%.
CC(C)(C)c1ccc(S(=O)(=O)c2cnc(SCC(=O)Nc3ccc4c(c3)OCCO4)[nH]c2=O)cc1 was read as FLuc counter 10.7µM* and SMN2 splice up 4.8%.
Screening COc1ccc(NC(=O)/C(C#N)=C/c2ccc(-c3ccc(Cl)c(C(=O)O)c3)o2)cc1 returned ELG1 genotoxic inconclusive, Rab9 promoter act 3.55µM*, FLuc counter 0.477µM* and NPC1 promoter act inconclusive.
Screening O=C(NC(=S)Nc1cccc(S(=O)(=O)NC2=NCCC2)c1)c1cc(-c2ccco2)nc2ccccc12 returned ELG1 genotoxic 8.7%, Rab9 promoter act -27.5%, FLuc counter 19µM* and NPC1 promoter act -23.5%.
For COc1ccccc1-c1ccc(SCc2ccccc2)nn1 the results were ELG1 genotoxic -0.2%, KinaseGlo FLuc -0.6%, Rab9 promoter act inconclusive, FLuc counter 13.5µM*, SMN2 splice up 29.6% and NPC1 promoter act 26.5%.
`Cc1ccc(C(=O)NCc2nnc(SCC(=O)Nc3ccccc3)n2C)cc1` gave ELG1 genotoxic -1.9%, KinaseGlo FLuc -2.1%, Rab9 promoter act -2.3%, FLuc counter 21.3µM*, SMN2 splice up -1.7% and NPC1 promoter act 0.0%.
`CCOc1ccc(C2CC(=O)N(c3cccc(F)c3)C3=C2C(=O)OC3)cc1` (stereo not drawn) gave FLuc counter -0.2% and SMN2 splice up 2.7%.
O=C(c1ccccc1)n1nc(-c2ccc(Cl)cc2)nc1NCc1ccco1 was read as FLuc counter 1.6% and SMN2 splice up inconclusive.
For CCCOc1ccc(OC(=O)c2cn(-c3ccc(OC)cc3)c(=O)c3ccccc23)cc1 the results were FLuc counter -1.8%.
Screening O=C1CN(C(=O)c2ccccc2C(F)(F)F)C(c2ccccc2)c2cc(F)ccc2N1 (stereo not drawn) returned FLuc counter 4.6% and SMN2 splice up -0.9%.

Assay outcomes (PubChem BioAssay)
